In PubChem BioAssay AID1159580 (chemical genetic matrix, 2015):
The campaign covered roughly 5,500 compounds. About 2,000 (36%) were called active. Roughly 18% stayed inconclusive and do not appear here. Rule as the data show it: active = normalized growth mostly below about 0.91 (no sharp cut-off); inconclusive = no clear call, values can overlap the other calls; inactive = mostly above about 0.92. The list shows a part of the results.

Test: chemical genetic growth profiling, strain panel (AID 1159580);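 also: tested at 20 µM; growth read once vehicle control cultures reached saturation at 30 °C; 1 = growth at the plate median or of vehicle wells; lower values mean less growth of the strain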
Conditions: growth OD
[1] = S. cerevisiae deletion strains, locus YDL101C, strain DUN1, stronger effect = lower value
[2] = S. cerevisiae deletion strains, locus YHR030C, strain SLT2, stronger effect = lower value

Measured: normalized growth

Cc1onc(NC(=O)NC(=O)c2c(F)cccc2Cl)c1Br
inactive: S. cerevisiae deletion strains, locus YAL013W, strain DEP1, stronger effect = lower value 1 | S. cerevisiae deletion strains, locus YBR229C, strain ROT2, stronger effect = lower value 0.996 | S. cerevisiae deletion strains, locus YCL061C, strain MRC1, stronger effect = lower value 1.03 | [1] 1.04 | S. cerevisiae deletion strains, locus YDR150W, strain NUM1, stronger effect = lower value 1.01 | S. cerevisiae deletion strains, locus YEL061C, strain CIN8, stronger effect = lower value 0.973 | S. cerevisiae deletion strains, locus YGR078C, strain PAC10, stronger effect = lower value 1.01 | [2] 0.96 | S. cerevisiae deletion strains, locus YHR087W, strain rtc3, stronger effect = lower value 0.971 | S. cerevisiae deletion strains, locus YJR043C, strain POL32, stronger effect = lower value 1.01 | S. cerevisiae deletion strains, locus YJR075W, strain HOC1, stronger effect = lower value 1.01 | S. cerevisiae deletion strains, locus YLR039C, strain RIC1, stronger effect = lower value 1 | S. cerevisiae deletion strains, locus YLR058C, strain SHM2 (second series), stronger effect = lower value 1 | S. cerevisiae deletion strains, locus YLR085C, strain ARP6, stronger effect = lower value 0.986 | S. cerevisiae deletion strains, locus YLR262C, strain YPT6, stronger effect = lower value 0.988 | S. cerevisiae deletion strains, locus YML094W, strain GIM5, stronger effect = lower value 0.973 | S. cerevisiae deletion strains, locus YMR219W, strain ESC1, stronger effect = lower value 0.998 | S. cerevisiae deletion strains, locus YMR263W, strain SAP30, stronger effect = lower value 1.01 | S. cerevisiae deletion strains, locus YNL153C, strain GIM3, stronger effect = lower value 1.02 | S. cerevisiae deletion strains, locus YNL298W, strain CLA4 (second series), stronger effect = lower value 1.01 | S. cerevisiae deletion strains, locus YNL322C, strain KRE1, stronger effect = lower value 1 | S. cerevisiae deletion strains, locus YNR030W, strain Alg12, stronger effect = lower value 0.981 | S. cerevisiae deletion strains, locus YOL006C, strain TOP1, stronger effect = lower value 1 | S. cerevisiae deletion strains, locus YPL055C, strain LGE1, stronger effect = lower value 0.964 | S. cerevisiae deletion strains, locus YPL241C, strain CIN2, stronger effect = lower value 1 | S. cerevisiae deletion strains, locus YPR135W, strain CTF4, stronger effect = lower value 0.977 | S. cerevisiae strains, strain wild type, stronger effect = lower value 1

OC(CNCc1ccc(Cl)cc1)CO/N=C\C1=C(Cl)c2cc(Cl)ccc2OC1 (stereo not drawn)
inactive: S. cerevisiae deletion strains, locus YAR019C, strain CDC15, stronger effect = lower value 0.962 | S. cerevisiae deletion strains, locus YBL105C, strain PKC1, stronger effect = lower value 0.981 | S. cerevisiae deletion strains, locus YBR135W, strain CKS1, stronger effect = lower value 0.981 | S. cerevisiae deletion strains, locus YBR136W, strain MEC1, stronger effect = lower value 0.957 | S. cerevisiae deletion strains, locus YBR160W, strain CDC28, stronger effect = lower value 0.988 | S. cerevisiae deletion strains, locus YDL017W, strain CDC7, stronger effect = lower value 0.986 | S. cerevisiae deletion strains, locus YDL028C, strain MPS1, stronger effect = lower value 0.975 | [1] 0.987 | S. cerevisiae deletion strains, locus YDL108W, strain KIN28, stronger effect = lower value 0.967 | S. cerevisiae deletion strains, locus YDL132W, strain cdc53, stronger effect = lower value 0.979 | S. cerevisiae deletion strains, locus YDL214C, strain PRR2, stronger effect = lower value 0.925 | S. cerevisiae deletion strains, locus YDR052C, strain DBF4, stronger effect = lower value 0.989 | S. cerevisiae deletion strains, locus YDR054C, strain cdc34, stronger effect = lower value 0.98 | S. cerevisiae deletion strains, locus YDR226W, strain ADK1, stronger effect = lower value 0.97 | S. cerevisiae deletion strains, locus YDR477W, strain SNF1, stronger effect = lower value 0.974 | S. cerevisiae deletion strains, locus YER123W, strain YCK3, stronger effect = lower value 0.867 | S. cerevisiae deletion strains, locus YER133W, strain GLC7, stronger effect = lower value 0.933 | S. cerevisiae deletion strains, locus YFL009W, strain cdc4, stronger effect = lower value 0.976 | S. cerevisiae deletion strains, locus YFL029C, strain CAK1, stronger effect = lower value 0.963 | S. cerevisiae deletion strains, locus YFR003C, strain YPI1, stronger effect = lower value 0.981 | S. cerevisiae deletion strains, locus YFR019W, strain FAB1, stronger effect = lower value 0.921 | S. cerevisiae deletion strains, locus YFR028C, strain CDC14, stronger effect = lower value 0.96 | S. cerevisiae deletion strains, locus YGR040W, strain KSS1, stronger effect = lower value 0.97 | S. cerevisiae deletion strains, locus YGR052W, strain FMP48, stronger effect = lower value 1 | S. cerevisiae deletion strains, locus YGR092W, strain DBF2, stronger effect = lower value 0.928 | [2] 0.871 | S. cerevisiae deletion strains, locus YHR079C, strain IRE1, stronger effect = lower value 0.931 | S. cerevisiae deletion strains, locus YHR082C, strain KSP1, stronger effect = lower value 0.966 | S. cerevisiae deletion strains, locus YHR205W, strain SCH9, stronger effect = lower value 0.949 | S. cerevisiae deletion strains, locus YIL147C, strain SLN1, stronger effect = lower value 0.969 | S. cerevisiae deletion strains, locus YJL095W, strain BCK1, stronger effect = lower value 0.915 | S. cerevisiae deletion strains, locus YJL128C, strain PBS2, stronger effect = lower value 0.933 | S. cerevisiae deletion strains, locus YJL157C, strain FAR1, stronger effect = lower value 0.971 | S. cerevisiae deletion strains, locus YJR016C, strain ILV3, stronger effect = lower value 0.991 | S. cerevisiae deletion strains, locus YJR066W, strain TOR1 (second series), stronger effect = lower value 1 | S. cerevisiae deletion strains, locus YJR066W, strain TOR1, stronger effect = lower value 0.944 | S. cerevisiae deletion strains, locus YKL048C, strain ELM1, stronger effect = lower value 0.931 | S. cerevisiae deletion strains, locus YKL067W, strain YNK1, stronger effect = lower value 0.937 | S. cerevisiae deletion strains, locus YKL101W, strain HSL1, stronger effect = lower value 0.923 | S. cerevisiae deletion strains, locus YKL193C, strain SDS22, stronger effect = lower value 0.981 | S. cerevisiae deletion strains, locus YKL203C, strain TOR2, stronger effect = lower value 0.983 | S. cerevisiae deletion strains, locus YLR113W, strain HOG1, stronger effect = lower value 0.87 | S. cerevisiae deletion strains, locus YLR133W, strain CKI1, stronger effect = lower value 0.96 | S. cerevisiae deletion strains, locus YLR403W, strain SFP1, stronger effect = lower value 0.996 | S. cerevisiae deletion strains, locus YML070W, strain DAK1, stronger effect = lower value 0.924 | S. cerevisiae deletion strains, locus YMR001C, strain CDC5, stronger effect = lower value 0.985 | S. cerevisiae deletion strains, locus YMR205C, strain PFK2 (second series), stronger effect = lower value 0.949 | S. cerevisiae deletion strains, locus YMR277W, strain FCP1, stronger effect = lower value 0.981 | S. cerevisiae deletion strains, locus YNL006W, strain LST8, stronger effect = lower value 0.99 | S. cerevisiae deletion strains, locus YNL020C, strain ARK1, stronger effect = lower value 0.963 | S. cerevisiae deletion strains, locus YNL161W, strain CBK1, stronger effect = lower value 0.983 | S. cerevisiae deletion strains, locus YNL183C, strain NPR1, stronger effect = lower value 0.932 | S. cerevisiae deletion strains, locus YNL207W, strain RIO2, stronger effect = lower value 0.97 | S. cerevisiae deletion strains, locus YNL222W, strain SSU72, stronger effect = lower value 0.979 | S. cerevisiae deletion strains, locus YNL307C, strain MCK1 (second series), stronger effect = lower value 0.934 | S. cerevisiae deletion strains, locus YOL078W, strain AVO1, stronger effect = lower value 0.984 | S. cerevisiae deletion strains, locus YOL136C, strain PFK27, stronger effect = lower value 0.921 | S. cerevisiae deletion strains, locus YOR061W, strain CKA2, stronger effect = lower value 0.969 | S. cerevisiae deletion strains, locus YOR119C, strain RIO1, stronger effect = lower value 0.957 | S. cerevisiae deletion strains, locus YOR231W, strain MKK1, stronger effect = lower value 0.918 | S. cerevisiae deletion strains, locus YOR329C, strain SCD5, stronger effect = lower value 0.977 | S. cerevisiae deletion strains, locus YPL031C, strain PHO85, stronger effect = lower value 0.975 | S. cerevisiae deletion strains, locus YPL153C, strain RAD53, stronger effect = lower value 0.984 | S. cerevisiae deletion strains, locus YPL204W, strain HRR25, stronger effect = lower value 0.994 | S. cerevisiae deletion strains, locus YPL209C, strain IPL1, stronger effect = lower value 0.981 | S. cerevisiae deletion strains, locus YPL256C, strain CLN2, stronger effect = lower value 0.864 | S. cerevisiae deletion strains, locus YPR025C, strain CCL1, stronger effect = lower value 0.981 | S. cerevisiae deletion strains, locus YPR106W, strain ISR1, stronger effect = lower value 0.963 | S. cerevisiae deletion strains, locus YPR111W, strain DBF20, stronger effect = lower value 0.962 | S. cerevisiae deletion strains, strain NNK1, stronger effect = lower value 0.959 | S. cerevisiae deletion strains, strain TSCII, stronger effect = lower value 0.979
